Compound activity deposited in PubChem by National Center for Advancing Translational Sciences (NCATS).
This is a sample that favours compounds with a hit; in the whole collection about 9.4% have one here.
NPC1 prom act = activates the NPC1 promoter; Huh7 NPC1 promoter luciferase reporter, 24 h; Potency, µM (doses to about 9.22 µM), inactives show top-dose activation, actives largely listed as activators; 320,000 compounds, 2.4% hits; also: % of control where 0% means no effect; nearly all actives have a fitted effect of over 60% in size
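Huh7 cells stably carrying NPC1 promoter–luciferase, plated in Opti-MEM with 10% FBS for 2 h, were exposed to compound in DMSO for 24 h at 37 °C; luciferase reagent was added for 10 min and luminescence read.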
FLuc modulator = counter-screen for miR-21 project: firefly luciferase inhibitors or activators; Potency, µM (series often up to 57.5 µM), without a hit: top-dose activity change, negative = inhibition, usual class: inhibitors; purified FLuc, Km substrates, luminescence inhibition; 360,000 compounds, 6.9% hits;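 also: plate controls were vehicle for no effect and reference inhibitor for full effect; nearly all actives have a fitted effect of over 55% in size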
Target sequence (P08659 whole entry, looked up): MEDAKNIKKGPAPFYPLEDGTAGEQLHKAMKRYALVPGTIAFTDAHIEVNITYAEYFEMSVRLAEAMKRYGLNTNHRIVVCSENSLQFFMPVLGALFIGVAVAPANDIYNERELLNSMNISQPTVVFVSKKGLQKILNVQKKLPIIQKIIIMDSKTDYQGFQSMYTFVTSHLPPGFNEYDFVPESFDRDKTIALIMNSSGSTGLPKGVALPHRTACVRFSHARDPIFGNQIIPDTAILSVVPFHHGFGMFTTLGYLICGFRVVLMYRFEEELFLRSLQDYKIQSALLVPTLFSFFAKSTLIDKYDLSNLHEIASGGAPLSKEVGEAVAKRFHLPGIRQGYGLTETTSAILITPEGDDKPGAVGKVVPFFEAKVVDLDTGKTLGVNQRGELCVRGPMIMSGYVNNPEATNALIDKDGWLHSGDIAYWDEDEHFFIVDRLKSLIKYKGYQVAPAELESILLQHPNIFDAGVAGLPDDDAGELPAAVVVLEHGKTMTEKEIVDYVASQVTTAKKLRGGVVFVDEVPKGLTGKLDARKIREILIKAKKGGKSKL
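Purified P. pyralis luciferase (10nM final) with 10uM D-luciferin and 10uM ATP (Km levels) in 50mM Tris acetate pH 7.5, 10mM Mg acetate, 0.01% Tween-20, 0.05% BSA; qHTS 6-point titration, ~60 µM downward; luminescence read.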
ELG1 repair inh = blocks ELG1-dependent DNA repair in HEK293T cells; HEK293T ELG1-luciferase reporter, luminescence, 16 h; DNA damage induced by 5-fluorouridine; Potency, µM (titrated, usually from 46.1 µM), inactives show at the top dose activity change, negative = inhibition, actives largely listed as inhibitors; 330,000 compounds, 2.3% hits; AID 504467; also: % is scaled to controls: 0 for no effect and ±100 for the full control effect; nearly all actives have a fitted effect of over 55% in size
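Overnight (16 hr) co-exposure of 2,000 cells/well to 5-fluorouridine and compound at 37 °C preceded detection. Luciferase was quantified via ONE-Glo luminescence; loss of signal denotes inhibition.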
SMN2 splice up = SMN2 splice variant enhancement. Potency, µM (series often up to 46.1 µM), for inactives: at the highest dose activity change, positive = activation, usual class: activators. HEK293 SMN2-luciferase splicing reporter, luminescence, 30-36 h. AID 1458. 210,000 compounds, 2.8% hits; also: % of control where 0% means no effect; nearly all actives have a fitted effect of over 55% in size
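qHTS luciferase splicing reporter: luminescence rises when SMN2 exon 7 is included in transfected HEK293 cells. Compound exposure lasted 30-36 h at 37C, with 4.5 mM final sodium butyrate as control, followed by a ONE-Glo read.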
ELG1 genotox = inducers of genotoxicity in HEK293T ELG1-luciferase cells; HEK293T ELG1-luciferase reporter, luminescence, 16 h; Potency, µM (titrated, usually from 46 µM), without a hit: at the top dose activity change, positive = activation, hits mostly activators; 330,000 compounds, 1.3% hits; also: % of control where 0% means no effect; nearly all actives have a fitted effect of over 60% in size
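Cells (2,000/well) expressing the ELG1-luciferase fusion are dosed by pin tool and kept 16 hr at 37 °C, 5% CO2. Signal comes from ONE-Glo luciferase reagent after 30 min at room temperature.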
Rab9 prom act = activators of Rab9 promoter; Huh7 Rab9 promoter-luciferase reporter, luminescence, 24 h; Potency, µM (highest dose often 9.22 µM), for the others: at the top dose activation, negative = inhibition, usual class: activators; 320,000 compounds, 2.8% hits; AID 485297; also: % of control where 0% means no effect; nearly all actives have a fitted effect of over 60% in size
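Huh7 reporter line, Rab9 promoter upstream of luciferase. Compound exposure 24 h at 37 °C in reduced-serum medium with 10% FBS. Read-out: luminescence.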
* = called active by the depositor; ? = inconclusive; nt = no result shown; [ ] = another dose, or the depositor's remark. Calls follow the shape of the dose curve; as a rule, active = well fitted curve in the direction sought with a large enough effect; inconclusive = small, poorly fitted or top-dose-only effect, or another doubt; inactive = no such curve, though single readings can be large; an effect the other way counts as inactive or inconclusive. Potency is read from the fitted curve at half-maximal effect.

SMILES	NPC1 prom act	FLuc modulator	ELG1 repair inh	SMN2 splice up	ELG1 genotox	Rab9 prom act
C=CCn1c(C)cc(C(=O)CSc2nc(N)cc(N)n2)c1C	1%	21µM*	0%	-1%	3%	21%
O=C(Nc1nc(-c2cccs2)cs1)c1cc2ccccc2oc1=O	23%	2.7µM*	?	11%	5%	?
CCOC(=O)N1CCC(NC(=O)c2cc3cc4cc(OC)ccc4nc3o2)CC1	-2%	?	23µM*	-21%	-2%	-7%
Cc1ccc(NC(=O)CCCNC(=O)c2ccc(Cl)cc2)c(O)c1	2%	?	?	nt	?	15%
O=C(COC(=O)COc1ccc2c(c1)CCC2)Nc1ccccc1	-2%	?	?	nt	10%	14%
COc1ccccc1OCC(=O)Nc1ccc2c(c1)OCO2	?	15µM*	?	nt	25%	21%
CC(C)(C)[C@@H]1COC(=O)[C@H](Cc2ccc(F)cc2)C/C=C\C[C@H](CC(=O)N(CCO)Cc2ccccc2)C(=O)N1	nt	nt	21µM*	nt	-4%	nt
COc1cc(/C=N/N=C/c2cc(OC)c(O)c(OC)c2)cc(OC)c1O	0%	17µM*	-3%	14%	3%	0%
COc1cc(NC(=O)CN2CCC(C)CC2)c(C)cc1[N+](=O)[O-]	14%	-16%	?	nt	9%	20%
COC(=O)c1nc(-c2ccc(C)cc2)oc1N(C)C	11%	19µM*	10%	1%	12%	10%
C(=N\Nc1nc(-c2ccccc2)cs1)/c1ccco1	2.8µM*	2.7µM*	?	14µM*	?	3.2µM*
O=C(N/C=C/c1ccco1)OCc1ccccc1	?	11µM*	?	13µM*	?	3.5µM*
COc1ccc(CNC(=O)c2ccc(-c3nc(CSc4ccc(C)cc4)c(C)o3)cc2)c(OC)c1	nt	-6%	nt	nt	nt	nt
c1ccc(COc2ccc(OCCCN3CCCCC3)cc2)cc1	?	13µM*	?	?	7.9µM*	3.2µM*
CCN1CCN(C(=O)c2cc3c(s2)-c2ccccc2S(=O)(=O)C3)CC1	-5%	3%	16%	12%	5%	-1%
Cc1c(C(=O)N2CCCC2)oc2c1-c1nn(CC(=O)NC(C)c3ccccc3)cc1CC2 (centres undefined)	nt	-9%	nt	nt	nt	nt
COc1cccc(-c2nnc(-c3ccccc3NC(=O)c3ccc(C(C)(C)C)cc3)o2)c1	-2%	2.4µM*	22%	nt	3%	14%
CCN(CC)c1ccc(C2Nc3cccc4cccc(c34)N2)c(O)c1	?	17µM*	?	0%	10%	?
CN(C)c1ccc(N=Nc2ccc(S(=O)(=O)O)cc2)c2ccccc12	-1%	17µM*	-4%	6%	-8%	2%
CC(=O)Nc1ccc(C2Nc3c(C)cc(C)cc3-c3cc(C)nn32)cc1 (centres undefined)	nt	-11%	nt	-4%	nt	nt
N#C/C(=N\Nc1ccccc1)C(=N)N1CCOCC1	5%	?	?	76%	1%	5%
CN1C(=O)/C(=C/c2ccccc2Cl)Sc2ccc(C(=O)N3CCCC3)cc21	-2%	?	?	nt	0%[9.26 µM]	0%
O=c1oc2ccccc2c(O)c1/C=N/c1ncccn1	2%	?	-1%	-27%	5%	3%
CCC(=O)c1ccc(OCc2ccccc2)c(OC)c1	?	?	?	14µM*	?	?
C=CCC(C)(O)c1ccc(OC)cc1 (centres undefined)	nt	nt	nt	-2%	nt	nt
SMILES	NPC1 prom act	FLuc modulator	ELG1 repair inh	SMN2 splice up	ELG1 genotox	Rab9 prom act
CCc1cccc(C)c1NC(=O)C(CC)n1ncn2c(cc3cc(C)ccc32)c1=O (centres undefined)	nt	-2%	nt	-8%	nt	nt
CCOc1ccc(S(=O)(=O)n2cc(-c3ccc(F)cc3)c(N)n2)cc1	4%	-1%	-3%	-6%	-4%	1%
Cc1cccc(/C=C2\Sc3ccc(C(=O)N4CCC(C(N)=O)CC4)cc3N(C)C2=O)c1	-20%	19µM*	-17%	nt	-9%	-6%
S=c1nc(-c2nc(=S)[nH]c3c2CCCCCCCCCC3)c2c([nH]1)CCCCCCCCCC2	nt	nt	nt	-7%[9.22 µM]	nt	nt
Cc1cc(C(=O)COC(=O)c2ccc(O)cc2O)c(C)n1-c1ccccc1	?	2.1µM*	?	nt	?	?
CCCc1nnc(NC(=O)CCC(=O)NCc2ccccc2Cl)s1	-1%	-2%	?	nt	-1%	-3%
O=C(Nc1ccc(O)cc1C(=O)O)c1ccc(NC(=O)c2ccco2)cc1	1%	?	?	nt	-5%	-3%
O=C(COC(=O)C1CC1)c1c[nH]c2ccccc12	?	12µM*	?	?	?	?
Cc1nc(N)sc1N=Nc1ccc(F)cc1	?	12µM*	?	12%	12µM*	?
Cc1cc(C(=O)COC(=O)c2nc3nccc(C)n3n2)c(C)n1CC1CCCO1 (centres undefined)	8%	-16%	-6%	-21%	2%	-6%
Cc1scc(C(=O)N/N=C/c2ccc(OC(C)C)cc2)c1C	29%	6.7µM*	?	?	?	?
Cc1cc(OCC(=O)Nc2ccc(Br)cc2)cc2c1C(=O)CC(C)(C)O2	-7%	-13%	15µM*	nt	-8%	-6%
Cc1cc(C2=NNC(=NC3CCCCC3)SC2)c(C)n1-c1c(C)n(C)n(-c2ccccc2)c1=O	-2%	-3%	?	?	0%	-1%
COc1ccc(-c2nc(CN3CCN(c4cc(C)nc(C)c4)CC3)c(C)o2)c2ccccc12	-2%	-2%	13%	nt	-1%	-5%
O=C1c2cccc([N+](=O)[O-])c2C(=O)N1c1ncn[nH]1	nt	nt	nt	-2%[9.22 µM]	nt	nt
[O-][n+]1c(/C=C/c2ccccc2)ccc2ccccc21	4µM*	0.85µM*	?	nt	6.5µM*	2.8µM*
